Assay [1] deals with T1, Serine/threonine-protein kinase D2 (Homo sapiens) (UniProt Q9BZL6).
T1 sequence (whole entry): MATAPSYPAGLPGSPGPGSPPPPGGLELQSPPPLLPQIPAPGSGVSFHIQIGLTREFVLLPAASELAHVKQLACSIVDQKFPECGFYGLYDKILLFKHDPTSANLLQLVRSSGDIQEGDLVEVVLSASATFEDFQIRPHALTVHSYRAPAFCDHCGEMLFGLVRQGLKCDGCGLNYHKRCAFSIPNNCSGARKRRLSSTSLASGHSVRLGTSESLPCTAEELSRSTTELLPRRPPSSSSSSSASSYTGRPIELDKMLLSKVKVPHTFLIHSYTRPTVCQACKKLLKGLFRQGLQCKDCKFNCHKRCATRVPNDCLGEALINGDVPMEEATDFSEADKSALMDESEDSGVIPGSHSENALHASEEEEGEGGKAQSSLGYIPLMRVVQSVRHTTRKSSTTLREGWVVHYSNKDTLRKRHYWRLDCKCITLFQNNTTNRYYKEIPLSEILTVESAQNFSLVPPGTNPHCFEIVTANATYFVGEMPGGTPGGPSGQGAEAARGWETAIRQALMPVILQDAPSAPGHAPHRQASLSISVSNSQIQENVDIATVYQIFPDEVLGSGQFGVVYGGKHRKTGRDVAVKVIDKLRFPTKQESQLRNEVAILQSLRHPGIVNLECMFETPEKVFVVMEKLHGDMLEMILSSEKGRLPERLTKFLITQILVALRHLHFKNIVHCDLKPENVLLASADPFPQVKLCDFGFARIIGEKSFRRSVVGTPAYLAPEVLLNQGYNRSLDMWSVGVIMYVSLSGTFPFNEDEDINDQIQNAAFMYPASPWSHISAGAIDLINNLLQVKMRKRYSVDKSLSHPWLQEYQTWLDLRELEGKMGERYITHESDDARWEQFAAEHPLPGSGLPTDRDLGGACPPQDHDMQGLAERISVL
The following applies: at 1 µM.

Assay [2] has as its target T2, Serine/threonine-protein kinase D3 (Homo sapiens) (UniProt O94806).
T2 sequence (whole entry): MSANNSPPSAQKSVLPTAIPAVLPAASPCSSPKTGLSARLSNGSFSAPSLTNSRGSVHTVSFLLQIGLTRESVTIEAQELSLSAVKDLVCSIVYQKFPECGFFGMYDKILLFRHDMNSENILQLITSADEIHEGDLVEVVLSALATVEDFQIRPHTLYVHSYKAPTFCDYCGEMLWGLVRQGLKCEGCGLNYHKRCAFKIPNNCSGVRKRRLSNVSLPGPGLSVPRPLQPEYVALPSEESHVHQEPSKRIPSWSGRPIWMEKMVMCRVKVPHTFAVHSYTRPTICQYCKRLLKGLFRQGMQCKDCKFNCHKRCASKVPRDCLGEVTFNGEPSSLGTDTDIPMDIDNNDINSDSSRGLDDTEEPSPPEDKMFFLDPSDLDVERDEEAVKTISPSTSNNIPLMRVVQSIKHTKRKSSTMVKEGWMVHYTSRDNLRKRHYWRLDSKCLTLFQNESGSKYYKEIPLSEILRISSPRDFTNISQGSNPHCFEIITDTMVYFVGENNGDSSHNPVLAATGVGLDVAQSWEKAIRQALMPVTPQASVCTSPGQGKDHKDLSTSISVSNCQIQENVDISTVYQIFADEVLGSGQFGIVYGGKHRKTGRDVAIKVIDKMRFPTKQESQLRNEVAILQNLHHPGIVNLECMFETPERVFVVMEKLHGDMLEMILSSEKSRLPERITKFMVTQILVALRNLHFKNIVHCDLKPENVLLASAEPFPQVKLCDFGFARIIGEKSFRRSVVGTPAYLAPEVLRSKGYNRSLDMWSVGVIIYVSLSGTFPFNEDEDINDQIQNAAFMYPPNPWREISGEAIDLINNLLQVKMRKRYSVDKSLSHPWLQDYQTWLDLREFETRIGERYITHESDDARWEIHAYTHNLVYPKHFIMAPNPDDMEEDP
The following applies: at 0.1 µM.

The target of assay [3] is T2, Serine/threonine-protein kinase D3 (Homo sapiens). The following applies: at 1 µM.
Assay [4] deals with T3, cGMP-dependent protein kinase 1 (Homo sapiens) (UniProt Q13976).
T3 sequence (whole entry): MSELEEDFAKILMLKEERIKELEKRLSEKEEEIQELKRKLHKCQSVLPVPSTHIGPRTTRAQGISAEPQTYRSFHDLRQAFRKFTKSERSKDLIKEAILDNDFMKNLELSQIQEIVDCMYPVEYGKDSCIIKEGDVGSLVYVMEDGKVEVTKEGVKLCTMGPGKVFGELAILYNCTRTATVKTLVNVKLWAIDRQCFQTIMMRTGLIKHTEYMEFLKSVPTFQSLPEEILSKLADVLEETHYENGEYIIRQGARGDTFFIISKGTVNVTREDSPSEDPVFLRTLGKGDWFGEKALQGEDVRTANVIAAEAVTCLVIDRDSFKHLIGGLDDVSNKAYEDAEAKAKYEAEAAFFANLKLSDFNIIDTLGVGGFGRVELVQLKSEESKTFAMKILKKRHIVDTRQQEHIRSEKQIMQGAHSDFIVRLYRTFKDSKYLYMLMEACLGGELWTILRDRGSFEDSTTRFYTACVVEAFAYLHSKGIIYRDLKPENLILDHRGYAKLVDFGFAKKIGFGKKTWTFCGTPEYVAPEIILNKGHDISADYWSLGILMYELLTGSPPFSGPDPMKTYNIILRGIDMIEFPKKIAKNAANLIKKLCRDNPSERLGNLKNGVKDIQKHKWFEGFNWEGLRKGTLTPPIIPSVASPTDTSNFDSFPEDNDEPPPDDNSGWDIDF
As to conditions: at 0.1 µM.

In assay [5] the target is T3, cGMP-dependent protein kinase 1 (Homo sapiens). The following applies: at 1 µM.
The target of assay [6] is T4, cGMP-dependent protein kinase 2 (Homo sapiens) (UniProt Q13237).
T4 sequence (whole entry): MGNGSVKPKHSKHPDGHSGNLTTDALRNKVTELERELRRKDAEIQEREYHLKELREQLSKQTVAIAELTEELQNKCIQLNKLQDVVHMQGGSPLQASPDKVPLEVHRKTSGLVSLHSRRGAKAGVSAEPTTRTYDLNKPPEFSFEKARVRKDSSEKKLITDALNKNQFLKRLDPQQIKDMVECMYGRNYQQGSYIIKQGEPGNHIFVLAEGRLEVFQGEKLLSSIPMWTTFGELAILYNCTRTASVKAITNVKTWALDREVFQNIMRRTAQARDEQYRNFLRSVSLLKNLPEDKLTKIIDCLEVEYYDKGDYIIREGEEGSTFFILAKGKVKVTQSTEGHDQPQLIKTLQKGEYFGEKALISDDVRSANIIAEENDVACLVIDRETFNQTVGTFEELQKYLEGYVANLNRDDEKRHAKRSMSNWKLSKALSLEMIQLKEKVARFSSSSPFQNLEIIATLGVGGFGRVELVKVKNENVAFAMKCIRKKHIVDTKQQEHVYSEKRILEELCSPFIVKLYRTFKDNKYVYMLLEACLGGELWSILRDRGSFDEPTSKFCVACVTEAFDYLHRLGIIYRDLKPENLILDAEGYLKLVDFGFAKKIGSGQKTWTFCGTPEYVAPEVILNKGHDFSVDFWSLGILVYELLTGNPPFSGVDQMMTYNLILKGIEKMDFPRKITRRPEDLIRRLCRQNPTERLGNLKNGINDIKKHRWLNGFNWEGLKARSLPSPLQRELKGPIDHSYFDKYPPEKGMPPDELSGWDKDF
The following applies: at 0.1 µM.

Assay [7] concerns the target T4, cGMP-dependent protein kinase 2 (Homo sapiens). As to conditions: at 1 µM.
Assay [8] deals with T5, cAMP-dependent protein kinase catalytic subunit PRKX (Homo sapiens) (UniProt P51817).
T5 sequence (whole entry): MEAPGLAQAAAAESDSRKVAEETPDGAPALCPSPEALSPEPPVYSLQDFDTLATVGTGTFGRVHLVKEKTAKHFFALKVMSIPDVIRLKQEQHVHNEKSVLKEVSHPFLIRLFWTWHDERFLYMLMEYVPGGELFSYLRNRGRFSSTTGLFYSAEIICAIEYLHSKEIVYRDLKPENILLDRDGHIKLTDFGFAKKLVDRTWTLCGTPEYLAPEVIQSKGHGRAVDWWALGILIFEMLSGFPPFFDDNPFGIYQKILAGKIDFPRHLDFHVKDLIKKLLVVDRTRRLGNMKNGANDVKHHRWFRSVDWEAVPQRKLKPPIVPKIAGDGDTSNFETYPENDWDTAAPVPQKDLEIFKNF
As to conditions: at 0.1 µM.

Assay [9] has as its target T5, cAMP-dependent protein kinase catalytic subunit PRKX (Homo sapiens). As to conditions: at 1 µM.
Assay [10] addresses Rho-associated protein kinase 1 (Homo sapiens) (UniProt Q13464). As to conditions: at 0.1 µM.

A word on the inhibition: it is the change of the read-out against control, counted positive when it falls.

Rho-associated protein kinase 1 (Homo sapiens), sequence (Q13464 2-1354 limits assumed): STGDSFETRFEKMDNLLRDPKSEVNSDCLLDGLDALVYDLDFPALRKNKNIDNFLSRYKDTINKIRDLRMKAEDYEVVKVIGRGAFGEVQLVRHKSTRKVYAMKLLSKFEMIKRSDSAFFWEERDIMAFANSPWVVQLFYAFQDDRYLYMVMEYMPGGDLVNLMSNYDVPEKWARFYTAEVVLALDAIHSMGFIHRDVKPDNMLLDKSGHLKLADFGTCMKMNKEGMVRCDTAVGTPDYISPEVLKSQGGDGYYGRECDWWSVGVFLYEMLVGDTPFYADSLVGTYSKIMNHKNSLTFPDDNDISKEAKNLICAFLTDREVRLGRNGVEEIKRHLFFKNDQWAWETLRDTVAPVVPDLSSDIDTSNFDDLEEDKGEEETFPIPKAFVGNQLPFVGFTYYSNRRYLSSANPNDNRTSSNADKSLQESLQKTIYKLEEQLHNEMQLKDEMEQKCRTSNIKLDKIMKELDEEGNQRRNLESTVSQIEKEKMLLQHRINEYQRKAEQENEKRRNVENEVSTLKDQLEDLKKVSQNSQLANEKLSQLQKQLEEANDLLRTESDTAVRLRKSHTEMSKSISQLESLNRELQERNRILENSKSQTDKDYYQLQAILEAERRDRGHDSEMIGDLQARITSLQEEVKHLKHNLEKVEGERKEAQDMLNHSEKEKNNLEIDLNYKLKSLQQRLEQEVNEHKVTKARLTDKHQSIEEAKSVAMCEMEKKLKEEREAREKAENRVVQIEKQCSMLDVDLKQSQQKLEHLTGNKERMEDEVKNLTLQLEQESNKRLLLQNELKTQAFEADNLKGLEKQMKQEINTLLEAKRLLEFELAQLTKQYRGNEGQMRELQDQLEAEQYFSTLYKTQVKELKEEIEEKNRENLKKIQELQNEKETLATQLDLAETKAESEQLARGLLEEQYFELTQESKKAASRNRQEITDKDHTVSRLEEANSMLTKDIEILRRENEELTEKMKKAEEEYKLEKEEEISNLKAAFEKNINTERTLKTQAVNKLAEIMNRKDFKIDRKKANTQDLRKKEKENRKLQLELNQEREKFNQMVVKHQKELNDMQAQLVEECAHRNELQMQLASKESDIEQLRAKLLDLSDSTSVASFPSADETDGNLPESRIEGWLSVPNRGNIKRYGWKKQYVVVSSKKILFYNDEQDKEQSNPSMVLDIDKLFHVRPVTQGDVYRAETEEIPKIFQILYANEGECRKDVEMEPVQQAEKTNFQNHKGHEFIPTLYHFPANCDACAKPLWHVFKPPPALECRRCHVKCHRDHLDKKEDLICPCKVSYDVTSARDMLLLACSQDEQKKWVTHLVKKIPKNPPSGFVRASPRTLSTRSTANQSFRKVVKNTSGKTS

As for `Cc1cc(O)cc(C)c1/C=C/c1cncc(-c2nn[nH]n2)c1`, the inhibition in assay [1] turned out to be 4.1%; in assay [2] it was 2.66%; in [3] it was 4.77%; in assay [4], 2.15%; in assay [5] it was 4.8%; in [6] it was 2.47%. For the same compound, the inhibition in assay [7] came out at 3.8%; in assay [8], 1.59%; in [9] it was 1.75%; in [10], 1.38%.
`COc1cc2ncn(-c3cc(OCc4ccccc4C(F)(F)F)c(C(N)=O)s3)c2cc1OC`: the inhibition was -1.87% in assay [1]; 0.67% in assay [2]; -0.49% in [3]; 2.93% in assay [4]; 0.86% in [5]; 1.68% in assay [6]. The inhibition in assay [7] stood at 1.12%; in assay [8], 1.89%; in assay [9] it was 2.8%; in assay [10], 1.68%.
Regarding `CC1=C(C(=O)Nc2ccc3[nH]ncc3c2)C(c2ccc3ccccc3c2)CC(=O)N1` (stereo not drawn), the inhibition was 6.67% in assay [1]; 3.48% in assay [2]; 8.7% in assay [3]; 12.8% in assay [4]; 53.3% in [5]; 12.6% in assay [6]. The inhibition in assay [7] came out at 53.3%; in assay [8], 33.7%; in assay [9] it was 75.3%.
For the compound `CCn1c(-c2nonc2N)nc2cncc(C(=O)N3CC[C@H](N)C3)c21`, the inhibition in assay [1] worked out at 8.24%; in assay [2] it was 3.97%; in [3] it was 7.57%; in [4], 57%; in assay [5], 82.5%; in assay [6], 72.7%. Besides, the values for the inhibition in assay [7], in assay [8] and in assay [9] were 83.7%, 31.8% and 73.4%, respectively.
Take `CCc1cccc(NC(=O)Nc2ccc(Oc3ccc4nc(NC(=O)OC)[nH]c4c3)cc2)c1`: the inhibition in assay [1] is 1.88%; in [2] it was 1.72%; in assay [3], 0.75%; in [4], -0.2%; in assay [5], 3.08%; in assay [6], 0.88%. In addition, the inhibition in assay [7] was determined as 0.86%; in assay [8] it was 0.91%; in assay [9], 3.18%; in assay [10], 12.1%.
`CS(=O)(=O)CCN(CC#N)Cc1ccc(-c2ccc3ncnc(Nc4ccc(OCc5cccc(F)c5)c(Cl)c4)c3c2)o1`: the inhibition in assay [1] is -4.76%; in [2], -2.15%; in assay [3], -3.08%; in assay [4] it was 2.42%; in assay [5], 3.06%; in assay [6] it was 0.52%. The inhibition in assay [7] is 0.66%; in assay [8], 1.58%; in [9], 1.54%; in assay [10], 0.99%.
Take `CS(=O)(=O)CCNCc1nc(-c2ccc3ncnc(Nc4ccc(F)c(Cl)c4)c3c2)cs1`: the inhibition in [1] came to 2.87%; in assay [2] it was 1.23%; in [3], 1.58%; in assay [4], 1.73%; in assay [5], 3.32%; in assay [6], 0.95%. For the same compound, the inhibition in assay [7] amounted to 2.67%; in assay [8] it was 0.91%; in [9], 1.76%; in assay [10], 1.23%.
For the compound `CCn1c(-c2nonc2N)nc2c(N3CCCC3)nccc21`, the inhibition in assay [1] was -0.31%; in assay [2], -0.29%; in [3] it was 0.75%; in assay [4], 0.96%; in [5], 3.63%; in assay [6], 1.09%. For the same compound, the inhibition in assay [7] was found to be 9.26%; in assay [8] it was 0.17%; in [9], 0.74%; in assay [10] it was 3.22%.
`COc1cc(C=NNc2ncnc3c2cnn3-c2ccccc2)ccc1O`: the inhibition in [1] came to 2.86%; in assay [2], 2.52%; in assay [3], 3%; in assay [4], 1.67%; in assay [5], 1.52%; in assay [6] it was 2.05%. For the same compound, the inhibition in assay [7] is 4.06%; in assay [8], 1.55%; in assay [9], 1.36%; in assay [10] it was 0.41%.

(Values after ChEMBL document CHEMBL1961873, “Compounds: GSK PKIS; Assays: Nanosyn kinase panel” (2012).)
